Source: publication PMC7862700, “An all-to-all approach to the identification of sequence-specific readers for epigenetic DNA modifications on cytosine”

Assays:
Assay in all cases: DAPPL (digital affinity profiling via proximity ligation, sequencing); 10 mM Tris-HCl pH 7.5, 50 mM NaCl, 1 mM DTT, 4% glycerol, room temperature, 30 min; GST-TFs on glutathione beads, 16-mer random dsDNA library, 0.1% formaldehyde crosslink after washing; high values mean tight binding
FEV = molecular target: T1, FEV (Homo sapiens, UniProt Q99581 1-238); conditions: protein: recombinant; tags: N-terminal GST; dsDNA, one strand shown
T1 sequence: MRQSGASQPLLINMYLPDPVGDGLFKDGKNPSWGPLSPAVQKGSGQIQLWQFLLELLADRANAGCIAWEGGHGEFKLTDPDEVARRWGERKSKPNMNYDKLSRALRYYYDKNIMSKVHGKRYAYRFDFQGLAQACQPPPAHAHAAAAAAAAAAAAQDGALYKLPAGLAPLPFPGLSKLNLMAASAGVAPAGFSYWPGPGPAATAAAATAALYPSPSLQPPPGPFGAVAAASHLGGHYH
Outline: (§1)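 Human transcription factors were made in yeast as GST fusions, captured on glutathione beads and barcoded with DNA. With a tag-only sample included, the pool was incubated with 200 nmole of a random double-stranded 16-mer DNA library in Tris/NaCl/DTT/glycerol buffer at room temperature for 30 min, then crosslinked with 0.1% formaldehyde after washing, ligated by proximity, amplified and sequenced. For binding signal, each hexamer's read frequency for a factor is divided by its frequency for the tag-only sample.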

ETV5 = ETV5 (Homo sapiens, UniProt P41161 1-510); conditions: protein: recombinant; tags: N-terminal GST; dsDNA, one strand shown
Sequence of ETV5 (P41161 whole entry): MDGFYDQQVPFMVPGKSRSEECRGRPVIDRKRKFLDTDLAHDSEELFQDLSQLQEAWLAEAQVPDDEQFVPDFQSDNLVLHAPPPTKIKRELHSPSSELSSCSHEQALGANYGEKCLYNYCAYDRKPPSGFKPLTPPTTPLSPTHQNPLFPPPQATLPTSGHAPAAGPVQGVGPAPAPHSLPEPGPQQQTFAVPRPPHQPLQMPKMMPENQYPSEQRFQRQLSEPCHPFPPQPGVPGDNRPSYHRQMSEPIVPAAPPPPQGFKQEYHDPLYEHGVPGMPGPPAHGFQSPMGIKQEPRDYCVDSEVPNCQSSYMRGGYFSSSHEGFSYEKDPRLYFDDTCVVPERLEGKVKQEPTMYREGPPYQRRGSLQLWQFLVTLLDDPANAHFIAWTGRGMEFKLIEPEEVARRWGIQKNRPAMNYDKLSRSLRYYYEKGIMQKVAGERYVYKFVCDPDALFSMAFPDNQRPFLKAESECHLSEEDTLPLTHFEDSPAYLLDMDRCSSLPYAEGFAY
Outline: as §1

HSF1 = HSF1 (Homo sapiens, UniProt Q00613 1-529); conditions: protein: recombinant; tags: N-terminal GST; chain copies: 3; dsDNA, one strand shown
Sequence of HSF1 (Q00613 whole entry): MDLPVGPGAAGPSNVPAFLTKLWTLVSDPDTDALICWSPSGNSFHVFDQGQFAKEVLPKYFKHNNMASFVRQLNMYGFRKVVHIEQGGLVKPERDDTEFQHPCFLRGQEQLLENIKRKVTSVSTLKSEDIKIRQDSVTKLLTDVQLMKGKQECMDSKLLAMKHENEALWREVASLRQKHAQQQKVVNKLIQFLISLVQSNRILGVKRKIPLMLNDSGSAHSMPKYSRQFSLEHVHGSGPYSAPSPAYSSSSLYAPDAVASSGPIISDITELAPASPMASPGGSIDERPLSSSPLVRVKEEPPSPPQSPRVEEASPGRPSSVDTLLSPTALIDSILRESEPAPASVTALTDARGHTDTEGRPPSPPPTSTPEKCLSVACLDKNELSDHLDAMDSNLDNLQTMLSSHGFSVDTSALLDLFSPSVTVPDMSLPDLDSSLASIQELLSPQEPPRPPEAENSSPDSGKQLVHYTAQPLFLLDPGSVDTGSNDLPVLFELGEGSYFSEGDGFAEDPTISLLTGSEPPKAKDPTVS
Outline: as §1

SPIC = molecular target: T2, SPIC (Homo sapiens, UniProt Q8N5J4 1-248); conditions: protein: recombinant; tags: N-terminal GST; dsDNA, one strand shown
T2 sequence: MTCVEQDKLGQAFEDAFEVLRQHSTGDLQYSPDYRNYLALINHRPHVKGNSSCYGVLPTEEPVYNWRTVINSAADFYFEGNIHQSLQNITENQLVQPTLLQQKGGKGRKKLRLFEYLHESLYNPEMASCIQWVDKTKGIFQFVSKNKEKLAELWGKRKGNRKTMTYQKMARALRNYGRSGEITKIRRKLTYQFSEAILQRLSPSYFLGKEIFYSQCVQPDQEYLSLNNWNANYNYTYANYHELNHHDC
Outline: as §1

ELF4 = ELF4 (Homo sapiens, UniProt Q99607 1-663); conditions: protein: recombinant; tags: N-terminal GST; dsDNA, one strand shown
Sequence of ELF4 (Q99607 whole entry): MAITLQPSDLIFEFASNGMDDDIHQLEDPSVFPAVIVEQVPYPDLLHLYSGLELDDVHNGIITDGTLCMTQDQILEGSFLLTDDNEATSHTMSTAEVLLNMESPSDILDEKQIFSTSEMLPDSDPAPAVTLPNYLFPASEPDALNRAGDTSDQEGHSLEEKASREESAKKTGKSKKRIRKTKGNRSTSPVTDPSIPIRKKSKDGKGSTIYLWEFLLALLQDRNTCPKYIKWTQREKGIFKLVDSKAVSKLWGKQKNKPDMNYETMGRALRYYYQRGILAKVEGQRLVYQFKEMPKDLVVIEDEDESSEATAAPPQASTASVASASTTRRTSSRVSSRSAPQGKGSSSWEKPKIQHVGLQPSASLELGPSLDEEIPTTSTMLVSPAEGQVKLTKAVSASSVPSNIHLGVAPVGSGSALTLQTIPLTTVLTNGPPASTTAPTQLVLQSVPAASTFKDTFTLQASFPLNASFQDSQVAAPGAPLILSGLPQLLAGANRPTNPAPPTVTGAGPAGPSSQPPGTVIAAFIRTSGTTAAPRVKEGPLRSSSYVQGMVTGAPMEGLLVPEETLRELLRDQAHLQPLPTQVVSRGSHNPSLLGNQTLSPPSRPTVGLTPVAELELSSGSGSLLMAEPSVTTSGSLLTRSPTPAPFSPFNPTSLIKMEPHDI
Outline: as §1

ELK4 = molecular target: T3, ELK4 (Homo sapiens, UniProt P28324-2 1-405); conditions: protein: recombinant; tags: N-terminal GST; dsDNA, one strand shown
T3 sequence: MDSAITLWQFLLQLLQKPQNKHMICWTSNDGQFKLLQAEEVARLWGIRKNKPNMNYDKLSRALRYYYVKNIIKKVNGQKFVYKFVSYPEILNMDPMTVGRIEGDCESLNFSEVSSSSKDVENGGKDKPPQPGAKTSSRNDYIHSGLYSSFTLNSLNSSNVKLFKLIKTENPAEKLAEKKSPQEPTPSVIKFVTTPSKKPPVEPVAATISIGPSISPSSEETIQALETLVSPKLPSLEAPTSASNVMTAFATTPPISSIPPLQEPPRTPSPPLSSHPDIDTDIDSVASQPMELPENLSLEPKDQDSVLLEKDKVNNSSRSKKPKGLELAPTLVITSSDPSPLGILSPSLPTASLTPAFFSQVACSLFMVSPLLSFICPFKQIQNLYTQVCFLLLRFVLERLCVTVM
Outline: as §1

ETV2 = molecular target: T4, ETV2 (Homo sapiens, UniProt O00321 1-342); conditions: protein: recombinant; tags: N-terminal GST; dsDNA, one strand shown
T4 sequence: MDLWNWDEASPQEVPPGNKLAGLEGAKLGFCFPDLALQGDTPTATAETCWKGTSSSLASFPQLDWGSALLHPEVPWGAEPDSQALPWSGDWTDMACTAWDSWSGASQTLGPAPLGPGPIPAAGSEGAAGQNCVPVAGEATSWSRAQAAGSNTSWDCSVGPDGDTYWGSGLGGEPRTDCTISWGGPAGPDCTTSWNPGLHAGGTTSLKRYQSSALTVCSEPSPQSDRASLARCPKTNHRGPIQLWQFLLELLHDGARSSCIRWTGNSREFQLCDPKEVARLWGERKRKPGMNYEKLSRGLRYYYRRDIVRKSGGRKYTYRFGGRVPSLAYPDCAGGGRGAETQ
Outline: as §1

ELF3 = molecular target: T5, ELF3 (Homo sapiens, UniProt P78545 1-371); conditions: protein: recombinant; tags: N-terminal GST; dsDNA, one strand shown
T5 sequence: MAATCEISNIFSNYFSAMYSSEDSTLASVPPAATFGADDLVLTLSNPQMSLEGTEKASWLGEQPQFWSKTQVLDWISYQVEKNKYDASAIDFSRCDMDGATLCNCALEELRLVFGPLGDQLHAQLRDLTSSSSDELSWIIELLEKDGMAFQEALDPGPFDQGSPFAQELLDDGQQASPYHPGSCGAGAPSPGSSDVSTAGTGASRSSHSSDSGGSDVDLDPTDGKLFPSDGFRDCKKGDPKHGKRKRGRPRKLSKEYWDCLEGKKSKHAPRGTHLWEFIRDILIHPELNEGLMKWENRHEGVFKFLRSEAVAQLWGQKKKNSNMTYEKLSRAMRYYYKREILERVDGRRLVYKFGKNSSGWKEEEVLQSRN
Outline: as §1

CRX = CRX (Homo sapiens, UniProt O43186 1-299); conditions: protein: recombinant; tags: N-terminal GST; dsDNA, one strand shown
Sequence of CRX (O43186 whole entry): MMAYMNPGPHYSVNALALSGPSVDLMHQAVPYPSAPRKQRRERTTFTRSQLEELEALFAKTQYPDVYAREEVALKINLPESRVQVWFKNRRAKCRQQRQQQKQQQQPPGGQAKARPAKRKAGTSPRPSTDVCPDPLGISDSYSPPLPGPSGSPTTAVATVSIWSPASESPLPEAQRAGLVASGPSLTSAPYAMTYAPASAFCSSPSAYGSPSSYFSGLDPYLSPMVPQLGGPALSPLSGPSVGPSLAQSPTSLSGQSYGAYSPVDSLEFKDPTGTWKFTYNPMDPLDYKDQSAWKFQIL
Outline: as §1

ETV1 = ETV1 (Homo sapiens, UniProt P50549 1-477); conditions: protein: recombinant; tags: N-terminal GST; dsDNA, one strand shown
Sequence of ETV1 (P50549 whole entry): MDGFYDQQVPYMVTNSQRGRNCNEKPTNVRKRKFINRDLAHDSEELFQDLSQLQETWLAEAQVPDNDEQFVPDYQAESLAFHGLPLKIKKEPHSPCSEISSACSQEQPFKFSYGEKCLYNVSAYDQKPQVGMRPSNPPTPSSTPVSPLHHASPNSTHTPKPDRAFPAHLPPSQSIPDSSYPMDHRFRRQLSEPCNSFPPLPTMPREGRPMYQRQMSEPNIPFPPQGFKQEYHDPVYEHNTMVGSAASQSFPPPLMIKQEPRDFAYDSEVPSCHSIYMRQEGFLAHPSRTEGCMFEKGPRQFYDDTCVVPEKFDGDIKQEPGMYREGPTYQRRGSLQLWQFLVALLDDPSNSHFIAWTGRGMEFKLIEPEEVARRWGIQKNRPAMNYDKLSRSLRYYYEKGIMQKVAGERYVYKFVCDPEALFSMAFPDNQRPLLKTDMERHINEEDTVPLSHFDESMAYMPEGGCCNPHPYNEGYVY
Outline: as §1

ERF = molecular target: T6, ERF (Homo sapiens, UniProt P50548 1-548); conditions: protein: recombinant; tags: N-terminal GST; dsDNA, one strand shown
T6 sequence: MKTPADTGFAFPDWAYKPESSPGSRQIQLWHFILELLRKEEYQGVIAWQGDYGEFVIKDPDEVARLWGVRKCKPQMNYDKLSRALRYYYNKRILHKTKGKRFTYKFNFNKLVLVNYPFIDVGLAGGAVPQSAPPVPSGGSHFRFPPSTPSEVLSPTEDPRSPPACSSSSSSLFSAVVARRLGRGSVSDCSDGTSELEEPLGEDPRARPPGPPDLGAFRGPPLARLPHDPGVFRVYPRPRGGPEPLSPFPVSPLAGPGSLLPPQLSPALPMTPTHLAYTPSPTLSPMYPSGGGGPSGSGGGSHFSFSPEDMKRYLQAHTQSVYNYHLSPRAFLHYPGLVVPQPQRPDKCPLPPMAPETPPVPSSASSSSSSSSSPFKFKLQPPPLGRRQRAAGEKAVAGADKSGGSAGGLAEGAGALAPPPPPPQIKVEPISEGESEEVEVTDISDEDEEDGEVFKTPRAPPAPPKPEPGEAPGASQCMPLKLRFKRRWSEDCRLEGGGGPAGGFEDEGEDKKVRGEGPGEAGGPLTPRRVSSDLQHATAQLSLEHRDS
Outline: as §1

ETV3L = molecular target: T7, ETV3L (Homo sapiens, UniProt Q6ZN32 1-361); conditions: protein: recombinant; tags: N-terminal GST; dsDNA, one strand shown
T7 sequence: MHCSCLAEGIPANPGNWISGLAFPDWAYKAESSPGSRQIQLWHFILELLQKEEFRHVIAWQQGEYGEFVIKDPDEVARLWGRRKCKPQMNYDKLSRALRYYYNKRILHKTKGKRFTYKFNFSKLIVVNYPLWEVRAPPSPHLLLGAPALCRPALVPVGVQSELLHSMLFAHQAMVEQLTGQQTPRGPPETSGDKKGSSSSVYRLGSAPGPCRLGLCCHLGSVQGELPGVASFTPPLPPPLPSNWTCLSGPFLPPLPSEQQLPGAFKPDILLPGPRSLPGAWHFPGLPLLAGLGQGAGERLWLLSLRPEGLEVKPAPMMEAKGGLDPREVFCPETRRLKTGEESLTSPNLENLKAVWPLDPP
Outline: as §1

ETS2 = molecular target: T8, ETS2 (Homo sapiens, UniProt P15036 1-469); conditions: protein: recombinant; tags: N-terminal GST; dsDNA, one strand shown
T8 sequence: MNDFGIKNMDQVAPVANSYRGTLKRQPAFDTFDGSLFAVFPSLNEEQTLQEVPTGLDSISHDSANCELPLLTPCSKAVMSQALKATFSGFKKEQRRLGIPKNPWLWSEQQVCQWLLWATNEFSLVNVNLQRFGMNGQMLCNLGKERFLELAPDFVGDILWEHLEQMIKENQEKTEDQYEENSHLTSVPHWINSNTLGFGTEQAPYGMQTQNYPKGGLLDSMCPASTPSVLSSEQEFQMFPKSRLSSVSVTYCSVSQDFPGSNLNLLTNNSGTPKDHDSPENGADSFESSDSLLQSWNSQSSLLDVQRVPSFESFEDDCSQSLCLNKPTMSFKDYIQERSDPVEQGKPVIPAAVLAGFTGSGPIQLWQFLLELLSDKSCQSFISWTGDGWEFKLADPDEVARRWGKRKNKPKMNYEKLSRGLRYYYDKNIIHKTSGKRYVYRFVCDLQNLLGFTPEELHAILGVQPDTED
Outline: as §1

SPDEF = molecular target: T9, SPDEF (Homo sapiens, UniProt O95238 1-335); conditions: protein: recombinant; tags: N-terminal GST; dsDNA, one strand shown
T9 sequence: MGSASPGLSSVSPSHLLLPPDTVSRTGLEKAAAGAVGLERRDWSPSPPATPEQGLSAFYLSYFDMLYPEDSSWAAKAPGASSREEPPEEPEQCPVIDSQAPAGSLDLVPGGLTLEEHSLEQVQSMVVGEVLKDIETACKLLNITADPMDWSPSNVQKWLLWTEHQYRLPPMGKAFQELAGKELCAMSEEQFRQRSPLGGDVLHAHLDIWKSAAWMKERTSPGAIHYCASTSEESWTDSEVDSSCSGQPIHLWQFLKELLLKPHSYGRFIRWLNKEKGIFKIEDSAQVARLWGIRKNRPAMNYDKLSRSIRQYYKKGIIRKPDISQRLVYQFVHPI
Outline: as §1

ETV7 = molecular target: T10, ETV7 (Homo sapiens, UniProt Q9Y603 1-341); conditions: protein: recombinant; tags: N-terminal GST; dsDNA, one strand shown
T10 sequence: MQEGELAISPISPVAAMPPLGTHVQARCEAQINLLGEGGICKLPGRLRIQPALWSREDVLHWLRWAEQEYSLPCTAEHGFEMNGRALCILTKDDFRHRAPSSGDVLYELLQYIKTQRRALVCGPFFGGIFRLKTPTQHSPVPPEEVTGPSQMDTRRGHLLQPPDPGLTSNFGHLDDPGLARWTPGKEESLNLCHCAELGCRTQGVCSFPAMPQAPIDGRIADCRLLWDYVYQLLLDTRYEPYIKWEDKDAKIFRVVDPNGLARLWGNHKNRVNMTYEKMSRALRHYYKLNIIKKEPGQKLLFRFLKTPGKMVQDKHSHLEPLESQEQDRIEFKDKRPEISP
Outline: as §1

ELF5 = molecular target: T11, ELF5 (Homo sapiens, UniProt Q9UKW6-2 1-255); conditions: protein: recombinant; tags: N-terminal GST; dsDNA, one strand shown
T11 sequence: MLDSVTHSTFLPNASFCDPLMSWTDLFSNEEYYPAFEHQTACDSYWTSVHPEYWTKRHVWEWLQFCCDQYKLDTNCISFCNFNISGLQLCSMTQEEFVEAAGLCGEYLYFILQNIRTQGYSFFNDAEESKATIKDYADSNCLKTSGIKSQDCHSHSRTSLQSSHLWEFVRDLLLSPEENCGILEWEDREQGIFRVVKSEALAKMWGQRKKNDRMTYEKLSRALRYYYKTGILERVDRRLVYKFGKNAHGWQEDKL
Outline: as §1

ETV3 = molecular target: T12, ETV3 (Homo sapiens, UniProt P41162-2 1-143); conditions: protein: recombinant; tags: N-terminal GST; dsDNA, one strand shown
T12 sequence: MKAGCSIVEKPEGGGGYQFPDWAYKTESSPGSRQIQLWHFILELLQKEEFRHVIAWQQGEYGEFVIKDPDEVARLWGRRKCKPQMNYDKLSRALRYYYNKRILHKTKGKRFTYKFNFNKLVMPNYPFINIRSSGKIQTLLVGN
Outline: as §1

ETV6 = ETV6 (Homo sapiens, UniProt P41212 1-452); conditions: protein: recombinant; tags: N-terminal GST; dsDNA, one strand shown
Sequence of ETV6 (P41212 whole entry): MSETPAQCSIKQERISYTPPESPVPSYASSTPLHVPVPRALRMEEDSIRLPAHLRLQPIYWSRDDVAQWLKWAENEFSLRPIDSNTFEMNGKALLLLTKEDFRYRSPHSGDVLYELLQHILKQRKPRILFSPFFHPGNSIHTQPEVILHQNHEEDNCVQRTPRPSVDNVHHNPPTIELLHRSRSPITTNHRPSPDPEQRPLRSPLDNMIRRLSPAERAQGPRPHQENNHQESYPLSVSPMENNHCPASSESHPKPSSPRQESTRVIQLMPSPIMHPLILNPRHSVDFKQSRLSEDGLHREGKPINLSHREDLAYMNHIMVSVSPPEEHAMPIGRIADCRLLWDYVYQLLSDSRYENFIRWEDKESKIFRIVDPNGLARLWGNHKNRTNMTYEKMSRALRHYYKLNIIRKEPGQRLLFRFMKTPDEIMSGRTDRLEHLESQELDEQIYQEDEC
Outline: as §1

Question: How did the binding signal (FEV) turn out when GTTCCT was run?
Answer: The binding signal was 1.75 fold enrichment (6-mer frequency, TF over GST control).

Question: And the binding signal (ETV5)?
Answer: The binding signal was 1.91 fold enrichment (6-mer frequency, TF over GST control).

Question: And the binding signal (HSF1)?
Answer: Its binding signal is 1.43 fold enrichment (6-mer frequency, TF over GST control).

Question: And the binding signal (SPIC)?
Answer: The binding signal was 1.96 fold enrichment (6-mer frequency, TF over GST control).

Question: What about the binding signal (ELF4) of the same sequence?
Answer: Its binding signal is 1.6 fold enrichment (6-mer frequency, TF over GST control).

Question: And the binding signal (ELK4)?
Answer: Its binding signal is 1.48 fold enrichment (6-mer frequency, TF over GST control).

Question: What about the binding signal (ETV2) of the same sequence?
Answer: Its binding signal is 1.65 fold enrichment (6-mer frequency, TF over GST control).

Question: What about the binding signal (ELF3) of the same sequence?
Answer: The binding signal was 1.6 fold enrichment (6-mer frequency, TF over GST control).

Question: What about the binding signal (CRX) of the same sequence?
Answer: The binding signal was 1.07 fold enrichment (6-mer frequency, TF over GST control).

Question: And the binding signal (ETV1)?
Answer: The binding signal was 1.79 fold enrichment (6-mer frequency, TF over GST control).

Question: And the binding signal (ERF)?
Answer: The binding signal was 1.49 fold enrichment (6-mer frequency, TF over GST control).

Question: And the binding signal (ETV3L)?
Answer: Its binding signal is 1.71 fold enrichment (6-mer frequency, TF over GST control).

Question: What about the binding signal (ETS2) of the same sequence?
Answer: The binding signal was 1.75 fold enrichment (6-mer frequency, TF over GST control).

Question: What about the binding signal (SPDEF) of the same sequence?
Answer: The binding signal was 1.74 fold enrichment (6-mer frequency, TF over GST control).

Question: What about the binding signal (ETV7) of the same sequence?
Answer: Its binding signal is 1.67 fold enrichment (6-mer frequency, TF over GST control).

Question: What about the binding signal (ELF5) of the same sequence?
Answer: Its binding signal is 2.54 fold enrichment (6-mer frequency, TF over GST control).

Question: And the binding signal (ETV3)?
Answer: Its binding signal is 1.88 fold enrichment (6-mer frequency, TF over GST control).

Question: And the binding signal (ETV6)?
Answer: The binding signal was 1.82 fold enrichment (6-mer frequency, TF over GST control).
